In PubChem BioAssay AID1117361 (Southern Research Institute, 2015):
The campaign covered roughly 3,600 compounds. About 900 (25%) were called active. The rule behind the calls is not given here. These entries were drawn from the full list. Measured potencies and affinities stand elsewhere.

What follows are compounds tested against Protein Tat (Human immunodeficiency virus type 1 group M subtype B (isolate HXB2)) (UniProt P04608) (assay: inhibitors of Tat binding to TAR RNA, dose response, counter-screen for Vif-APOBEC3G degradation inhibitor project, biochemical, fluorescence polarization, FAM-labeled TAR RNA (AID 1117361)). Settings: outcome: dose series up to 100 µM unless noted; series mostly up to 100 µM.

| Structure (SMILES) | outcome |
| --- | --- |
| CCn1c(-c2csc(-c3ccc(Cl)cc3)n2)n[nH]c1=S | inactive |
| COc1ccc(N2CCC(CNS(=O)(=O)c3cccc(C(F)(F)F)c3)C2)cc1 (configuration not stated) | inactive |
| COc1ccc(NC(=O)CN2CCN(c3ccc(F)cc3)CC2)cc1Cl | inactive |
| COc1ccc(-c2nc(C#N)c(NCc3ccccc3Cl)o2)cc1OC | inactive |
| O=C(c1cccc(C(F)(F)F)c1)C1CCCN(C(=O)CCCN2CCCC2=O)C1 (configuration not stated) | inactive |
| CCc1nnc(NC(=O)c2ccc(-c3ccccc3Cl)o2)s1 | inactive |
| CCOC(=O)C1CC(CN2C(=O)c3ccccc3C2=O)OC1=O (configuration not stated) | inactive |
| CCOC(=O)c1c(C)nn(Cc2cccc(Cl)c2)c1N | inactive |
| Nc1ncnc2c1cnn2C1CCCCC1 | inactive |
| S=c1[nH]nc(COc2ccc(Cl)cc2)n1Cc1ccccc1 | inactive |
| COc1ccccc1N1CCN(CCc2n[nH]c(=S)n2-c2ccccc2)CC1 | inactive |
| O=C1N(Cc2cccnc2)C[C@@H]2C[C@@H](c3ccc4nsnc4c3)N3CCC[C@@]123 | inactive |
| COc1cccc(C(=O)N2CCN(Cc3nc(CC4CC4)no3)CC2)c1 | inactive |
| COc1ccc(N=CC2=C(O)CCCC2=O)cc1 | inactive |
| O=C1CCCC(O)=C1C=Nc1ccc(O)cc1 | inactive |
| CC1CN(C(=O)COC(=O)Cc2ccc(Cl)cc2)CC(C)O1 (configuration not stated) | inactive |
| CCCCn1c(C)nc2c(=O)n(C)c(=O)[nH]c21 | inactive |
| CCN(CC)CCN1C(=O)C(=O)/C(=C(/O)c2ccc(C)cc2)C1c1ccncc1 (configuration not stated) | inactive |
| CN(C1CCCCC1)S(=O)(=O)c1cccc(C(=O)OCC(=O)NC2CCCc3ccccc32)c1 (configuration not stated) | inactive |
| CC(OC(=O)/C=C/c1ccco1)C(=O)NC1CCCCC1 (configuration not stated) | inactive |
| CCCc1nc2ccccc2c(C(=O)OCC(=O)N2CCc3ccccc32)c1CC | inactive |
| Cc1nc2ccc(NC(=O)c3cc(S(=O)(=O)N4CCOCC4)ccc3C)cc2s1 | inactive |
| COc1ccc(OCCOC(=O)c2cccc(-n3cnnn3)c2)cc1 | inactive |
| COc1ccc(C(C)(C)C)cc1NC(=O)C1C2C=CC(C2)C1C(=O)O (configuration not stated) | inactive |

| Structure (SMILES) | outcome |
| --- | --- |
| Cc1cc(-c2ccco2)n(-c2ccccc2)n1 | inactive |
| Cc1nc2nc(-c3ccco3)nn2c(C)c1Cl | inactive |
| CC1CCc2nc(NC(=O)c3ccco3)sc2C1 (configuration not stated) | inactive |
| O=C(Nc1nc(-c2ccco2)c(-c2ccco2)s1)c1ccc(F)cc1F | inactive |
| c1coc(-c2nc3nc4ccccc4n3nc2-c2ccco2)c1 | inactive |
| O=C1CN(C(=O)COC(=O)c2oc3ccccc3c2COc2ccccc2)c2ccccc2N1 | inactive |
| Cc1cc(C(=O)Nc2c(C)cccc2C)n(-c2ccccc2)n1 | inactive |
| Cc1ccc(NC(=O)CSc2nnc([C@H](C)NC(=O)OC(C)(C)C)o2)c(C)c1 | inactive |
| Cn1c2ccccc2c2c(C(=O)O)cn(C3CCCC3)c(=O)c21 | inactive |
| CCC(=O)N1CCc2cc(S(=O)(=O)NCCC(=O)NC3CCCc4ccccc43)ccc21 (configuration not stated) | inactive |
| COc1ccc(N(C(=O)c2ccco2)S(=O)(=O)c2cc(Cl)c(Cl)cc2Cl)cc1 | inactive |
| O=C(O)CCC(=O)NNC(=O)CCC(=O)NCc1ccccc1 | inactive |
| CC(c1ccccc1)N(C)CC(=O)NC(=O)NCCC1=CCCCC1 (configuration not stated) | inactive |
| O=C(NCc1cccs1)c1ccc2c(c1)ncn2C1CCCC1 | inactive |
| Cc1cccc2c1N(CCCOc1ccc(C(C)(C)C)cc1)C(=O)C2=O | inactive |
| CCOC(=O)c1cc2sc(C)cc2n1CC(=O)N1CCN(C(=O)c2ccco2)CC1 | inactive |
| O=C(CSc1nc2cc(Cl)ccc2s1)N1CCN(C(=O)c2ccco2)CC1 | inactive |
| COc1ccccc1CN(C)C(=O)CN1CCN(C(=O)c2cccs2)CC1 | inactive |
| Cc1nn(-c2ccccc2)c(C)c1/C=N/NC(=O)c1cc(-c2ccccc2)n[nH]1 | inactive |
| COc1ccccc1NS(=O)(=O)c1cccc2cccnc12 | inactive |
| Cn1c(=O)cc(NCc2ccccc2)[nH]c1=O | inactive |
| O=C(NCC1CCCO1)C1CCCN(Cc2cnn(-c3ccccc3)c2-n2cccc2)C1 (configuration not stated) | inactive |
| Cc1ccc2[nH]c(=O)c(CN(Cc3ccco3)C(=O)c3ccncc3)cc2c1 | inactive |
| COc1ccc2nc3oc(C(=O)N4CCCCC4)cc3cc2c1 | inactive |

| Structure (SMILES) | outcome |
| --- | --- |
| Cc1ccc(NC(=O)COc2ccccc2C(=O)Nc2ccccc2)cc1Cl | inactive |
| COc1cc(NC(=O)Cc2ccccc2)cc(OC)c1 | inactive |
| O=C(CCCCCCC(=O)NCc1ccccc1)NCc1ccccc1 | inactive |
| CC(C)Cn1c2c(c(O)c(C(=O)Nc3nccs3)c1=O)CCCC2 | inactive |
| COc1ccc(-c2[nH]c3ccccc3c2SCCN)cc1 | inactive |
| Cc1nnc(N2CCc3ccccc3C2)[nH]c1=O | inactive |
| CCS(=O)(=O)N1CCC(C(=O)NCc2cccc(OC)c2)CC1 | inactive |
| COc1cccc(CC(=O)Nc2nccs2)c1 | inactive |
| O=C(Cn1cnc2ccccc2c1=O)c1cccs1 | inactive |
| CN(C)c1nc(N)nc(CSc2ncc(Cl)cc2Cl)n1 | inactive |
| Cc1ccccc1CCNC(=O)c1ccc(Cl)c(S(=O)(=O)N2CC(C)OC(C)C2)c1 (configuration not stated) | inactive |
| COc1ccccc1-n1cnc2cc(NCc3cccs3)ccc21 | inactive |
| COc1ccc(S(=O)(=O)N2CCCCCC2)cc1C(=O)OCC(=O)NC(N)=O | inactive |
| CSc1nc2ccc3nc(NC(=O)c4cccs4)sc3c2s1 | inactive |
| Cn1c(NC(=O)c2cccs2)cc(=O)n(C)c1=O | inactive |
| CCCCCCn1c(SCC(=O)c2c(N)n(C)c(=O)n(C)c2=O)nc2ccccc21 | inactive |
| COc1cccc(C(=O)CSc2nc3ccccc3n2CC(=O)N2CCOCC2)c1 | inactive |
| CN(CC(=O)NCCc1ccccc1)S(=O)(=O)c1cccs1 | inactive |
| O=C1CCCC2=C1C(c1ccco1)Nc1ccc3ccccc3c12 (configuration not stated) | inactive |
| COc1ccc(Br)cc1C1CC(=O)N2CN(Cc3ccccc3)CSC2=C1C#N (configuration not stated) | inactive |
| COc1ccc(C2CC(=O)N3CN(c4ccc(C)c(Cl)c4)CSC3=C2C#N)cc1 (configuration not stated) | inactive |
| CCOC(=O)CCN(Cc1sccc1C)S(=O)(=O)c1ccc(F)cc1 | inactive |
| Cc1ccnc(NC(=O)c2ccc(Cl)c(S(=O)(=O)N3CCCC3)c2)c1 | inactive |
| COc1ccc(NC(=O)Cn2c(=O)sc3ccccc32)cc1 | inactive |
